Bioassay records (PubChem)
Hits are enriched below; roughly 11% of the tested compounds scored in any of these assays.
BAZ2B inh: blocks human BAZ2B | Q9UIF8 | AlphaScreen BAZ2B-H3K14Ac peptide displacement | Potency, µM (series often up to 114 µM), for the others: at the top dose activity change, negative = inhibition, usual class: inhibitors | 4.4% of 360,000 active; further: on the % scale 0 is the no-effect control and ±100 the full control effect; nearly all actives have a fitted effect of over 60% in size
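Inhibition is scored as reduced AlphaScreen emission. The BAZ2B/b-H3(5-23)K14Ac complex (50 nM each) in PBS pH 7.4, 0.01% Tween-20 meets compound (up to 110 uM) for 30 min at RT before bead addition.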
HP1b binding inh: blocks HP1-beta chromodomain binding to methylated histone tails; P83916; AlphaScreen HP1-beta / biotin-H3K9me3 peptide binding; Potency, µM (titrated, usually from 114 µM), for inactives: top-dose activity change, negative = inhibition, hits mostly inhibitors; 0.56% of 390,000 active; AID 540317; further: nearly all actives have a fitted effect of over 70% in size
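Compound inhibition of the preformed complex between 50 nM HP1-beta and 50 nM biotinylated H3K9me3 peptide was read by AlphaScreen. Buffer was PBS pH 7.4 with 0.01% Tween-20. Incubations ran 30 min at room temperature, with 10 ug/mL donor/acceptor beads.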
G9a block: inhibitors of human histone lysine methyltransferase G9a; 8.8% of 350,000 active; G9a H3K9 monomethylation, AlphaScreen, 2 h; Q96KQ7; Potency, µM (titrated, usually from 102 µM), for the others: top-dose activity, negative = inhibition, most hits filed as inhibitors; further: on the % scale 0 is the no-effect control and ±100 the full control effect; nearly all actives have a fitted effect of over 75% in size
Target sequence (Q96KQ7 913-1193 limits assumed): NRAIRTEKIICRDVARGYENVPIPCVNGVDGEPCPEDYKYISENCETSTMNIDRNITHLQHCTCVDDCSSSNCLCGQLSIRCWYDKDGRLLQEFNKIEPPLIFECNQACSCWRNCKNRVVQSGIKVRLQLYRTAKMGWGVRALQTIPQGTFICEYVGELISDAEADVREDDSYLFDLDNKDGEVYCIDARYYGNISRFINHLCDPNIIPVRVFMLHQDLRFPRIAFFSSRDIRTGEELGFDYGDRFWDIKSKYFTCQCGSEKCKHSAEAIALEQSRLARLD
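G9a (20 nM) preincubated 15 min RT with compounds, then 500 nM biotinylated H3K9 peptide and 20 uM SAM added; 2 h RT reaction. Monomethyl-H3K9 product detected by AlphaScreen with anti-H3K9me1 antibody, streptavidin donor and anti-rabbit IgG acceptor beads.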
PLK1 PBD block: PLK1 (human) polo-box domain binding inhibition; P53350; Plk1 PBD binding of FITC phosphopeptide, fluorescence polarization; Potency, µM, for inactives: max response, negative = inhibition, usual class: inhibitors; 2.8% of 360,000 active; further: series mostly up to about 57 µM; on the % scale 0 is the no-effect control and ±100 the full control effect; nearly all actives have a fitted effect of over 65% in size
JMJD2A Tudor inh: JMJD2A Tudor domain (human) inhibition | 4.4% of 390,000 active | AlphaScreen JMJD2A-Tudor / H3K4me3 peptide binding | O75164 | Potency, µM (top dose mostly 114 µM), for the others: at the top dose activity change, negative = inhibition, actives largely listed as inhibitors; further: on the % scale 0 is the no-effect control and ±100 the full control effect; nearly all actives have a fitted effect of over 50% in size
VDR inh: inhibitors of human vitamin D receptor; VDR-SRC2-3 peptide fluorescence polarization, 2 h; Potency, µM, for inactives: max response, negative = inhibition, actives largely listed as inhibitors; AID 504847; P11473; 0.93% of 400,000 active; further: on the % scale 0 is the no-effect control and ±100 the full control effect
Target sequence (P11473 whole entry, looked up): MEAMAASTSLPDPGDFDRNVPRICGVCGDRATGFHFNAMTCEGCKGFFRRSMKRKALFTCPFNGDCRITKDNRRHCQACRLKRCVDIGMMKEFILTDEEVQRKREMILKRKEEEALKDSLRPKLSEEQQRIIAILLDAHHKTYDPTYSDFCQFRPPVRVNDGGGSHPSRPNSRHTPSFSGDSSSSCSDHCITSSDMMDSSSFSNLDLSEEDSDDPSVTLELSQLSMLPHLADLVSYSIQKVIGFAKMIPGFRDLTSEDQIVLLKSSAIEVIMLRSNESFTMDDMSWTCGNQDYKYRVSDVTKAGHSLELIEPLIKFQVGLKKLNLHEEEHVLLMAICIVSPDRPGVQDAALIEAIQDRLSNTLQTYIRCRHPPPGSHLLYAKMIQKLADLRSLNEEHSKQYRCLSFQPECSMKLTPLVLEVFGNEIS
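Signal is fluorescence polarization, reporting how far test compounds block the interaction of VDR with the SRC2-3 coregulator peptide after a 2 h room-temperature incubation.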
* = called active by the depositor; ? = inconclusive; · = not tested or not shown; [ ] = another dose, or the depositor's remark. The call rests on the fitted dose curve; in most records, active means well fitted curve in the direction sought with a large enough effect; inconclusive means small, poorly fitted or top-dose-only effect, or another doubt; inactive means no such curve, though single readings can be large; an effect the other way counts as inactive or inconclusive. Potency means the concentration at half of the fitted maximal effect.

SMILES | BAZ2B inh | HP1b binding inh | G9a block | PLK1 PBD block | JMJD2A Tudor inh | VDR inh
CCC(=O)O[C@]1(C(=O)CCl)[C@@H](C)CC2C3C[C@H](F)C4=CC(=O)C=CC4(C)[C@@]3(F)C(O)CC21C (stereo partly specified) | · | · | 7.5%[12.7 µM] | · | · | -4.2%
Cc1c(Cl)cccc1-c1ccc(CNCCSc2nnnn2-c2ccccc2)o1 | ? | 3.2% | -33.3%[59 µM] | · | 2.8% | 4.7%
O=S(=O)(c1ccccc1)c1cc(O)ccc1O | -10.0% | -26.0% | 50.1µM* | -3.0% | -8.0% | 16.1%
CC(NC(=O)CN(C)Cc1nc2ccccc2c(=O)[nH]1)c1ccccc1 (stereo unspecified) | 48.5% | 32.3% | 27.3%[59 µM] | 1.5% | 14.4% | 11.1%
Cc1cc(/C=N/n2c(COc3ccccc3)nc3ccccc3c2=O)c(O)c([N+](=O)[O-])c1 | 4.47µM* | ? | -21.1%[59 µM] | ? | 12.6µM* | -10.4%
COC(=O)Cn1c(C)c(/C=C/c2cc[n+](C)cc2)c2ccccc21 | ? | ? | 39.8µM* | 50.8% | ? | -4.0%
CNC(=O)c1ccc(NC(=O)CC2SC(N3CCCC3)=NC2=O)cc1 (stereo unspecified) | -13.1% | 40.4% | 2µM* | -0.8% | 2.9% | -15.0%
S=C(NCc1ccco1)Nc1ccc(Br)cn1 | 9.7% | 16.5% | 62.7% | ? | -13.7% | -19.2%
CC1=NN(c2ccc(C)cc2C)C(=O)C1C(c1ccccc1)C1C(=O)N(c2ccc(C)cc2C)N=C1C (stereo unspecified) | 56.2µM* | -0.9% | ? | 18.9µM* | ? | ?
Cc1ccc(CN2CCN(/N=C\C=C\c3ccccc3)CC2)cc1 | 28.2µM* | ? | 35.5µM* | -9.1% | 39.8µM* | 6.8%
CC(C)(C)c1ccc(OCC(=O)O/N=C(\N)c2ccncc2)cc1 | · | 60.1% | · | -1.6% | 14.7% | 10.7%
COc1cccc(-c2noc(CCC(=O)NCC3CCCO3)n2)c1 (stereo unspecified) | -10.6% | 33.2% | 2.2% | -6.5% | 2.1% | 21.8%
CCN(CC(=O)Nc1ccc(NC(C)=O)cc1)C(=O)/C=C/c1ccccc1 | -4.6% | 27.1% | -2.5%[59 µM] | -5.5% | -3.4% | -23.6%
Cc1[nH]c(-c2ccc(F)cc2)cc1C(=O)N1CCN(c2cccc(Cl)c2)CC1 | -29.9% | -5.0% | ? | -11.6% | ? | -5.6%
CCOc1ccc(Nc2c(S(=O)(=O)c3ccc(Cl)cc3)cnc3ccc(OC)cc23)cc1 | -29.4% | -2.5% | -32.7%[59 µM] | · | -21.8% | -17.0%
Cc1nn(-c2ccccc2)c(C)c1/C=N/N1CCN(c2ccccc2)CC1 | ? | -12.8% | ? | -1.8% | 20µM* | -2.4%
CC(=O)Nc1ccc(S(=O)(=O)Nc2nnc(Cc3ccc(Cl)cc3)s2)cc1 | -23.8% | 0.2% | 22.4µM* | 26.7µM* | 1.1% | -13.6%
CCOc1ccc(CSC(CC(=O)O)C(=O)O)cc1 (stereo unspecified) | 79.4µM* | 47.0% | · | -15.5% | -4.2% | -1.4%
O=C1Cc2ccccc2C(=O)N1Cc1ccccc1 | -32.7% | 33.2% | 50.1µM* | ? | -6.2%[11.4 µM] | -2.5%
CC(C)CC(=O)NC(=S)Nc1ccc(NC(=O)c2cccs2)cc1 | -35.1% | 33.0% | ? | -8.3% | 1.4% | 5.1%
CCN(CC)CCCCCOc1ccccc1OC | -10.5% | 11.7% | -35.4% | -11.0% | -14.1% | 5.2%
Cc1c(O)ccc2cc(S(=O)(=O)c3ccccc3)c(=O)oc12 | 9.1% | 41.1% | 28.8% | -29.7% | 20.4% | -3.1%
COc1ccc(NC(=O)CN(C)C(=O)Cc2ccc(-c3ccccc3)cc2)cc1 | 5.9% | 21.0% | ? | -5.8% | 100µM* | -12.2%
O=C(COC(=O)CSc1ccc2ccccc2c1)NC1CC1 | -0.8% | 10.5% | 50.1µM* | -5.3% | -4.3% | 12.5%
CC(C)C1Cc2c(C#N)c(N)sc(=S)c2CO1 (stereo unspecified) | ? | ? | 7.94µM* | ? | 50.1µM* | ?
SMILES | BAZ2B inh | HP1b binding inh | G9a block | PLK1 PBD block | JMJD2A Tudor inh | VDR inh
O=C(O)c1ccc(C(=O)C(=O)c2ccccc2)cc1 | -13.3% | 16.0% | 79.4µM* | -1.8% | -1.4% | -10.3%
CC(C)(C=O)C1=CC(=O)c2ccccc2C1=O | 50.1µM* | 5.01µM* | 1.78µM* | 2.12µM* | 25.1µM* | 44.7µM*
Cc1ccc(N(CC(=O)NCc2ccco2)C(=O)CCC(=O)Nc2nccs2)c(C)c1 | -10.0% | -14.5% | 70.8µM* | -16.0% | -13.7% | -4.2%
COC(=O)c1cc2c(-c3ccccc3)c(C)c3ccccn3c-2c1C(=O)OC | 14.1µM* | ? | 14.1µM* | -17.1% | 44.7µM* | -5.2%
C#CCOCCOCCOCCNc1nc(N2CCN(C(=O)[C@H]([C@@H](C)O)n3cc(CCCCN)nn3)CC2)nc(N2CCN(C(=O)[C@H](Cc3ccc(O)cc3)n3cc(CCO)nn3)CC2)n1 | ? | 43.0% | 50.1µM* | -22.0% | ? | -0.8%
COc1cc(C(=O)OCC#N)ccc1OCc1c(C)noc1C | 3.7% | 46.5% | · | -14.6% | -11.9% | 16.6%
Cc1ccc2cccc(NC(=S)NC(=O)c3ccnn3C)c2n1 | -14.8% | 2.0% | -9.7%[59 µM] | 0.9% | ? | 3.0%
CC1CCC(NC(=O)CN2C(=O)NC3(CCCCC3C)C2=O)CC1 (stereo unspecified) | -2.3% | 21.5% | 13.8%[12.7 µM] | -3.5% | -7.5% | -3.7%
COc1ccc([C@@H]2[C@H]3CN(C(C)=O)CC=C3C(C#N)=C(N)C2(C#N)C#N)c2ccccc12 | -4.2% | 34.5% | 44.7µM* | -8.9% | -6.7% | -2.0%
O=C(CSc1nnc(Nc2ccccc2F)s1)c1cc2ccccc2o1 | -11.4% | ? | 7.94µM* | -14.2% | -31.7% | -8.0%
Cc1nc(SCc2ccc(OCCC(C)C)cc2)n[nH]1 | -15.1% | 28.6% | 50.1µM* | -6.1% | -14.7% | 20.2%
Cc1ccc(C2=CSC3=NCCN23)cc1 | · | 24.6% | · | 1.9% | -1.0% | 16.2%
Fc1ccc(CN2CCC(Cc3ccccc3)CC2)cc1F | ? | -32.9% | 10µM* | -1.8% | 28.2µM* | 12.6%
O=C(CC1S/C(=N/N=C/c2ccco2)NC1=O)Nc1ccccc1 (stereo unspecified) | -21.7% | 37.3% | 46.8%[59 µM] | -9.3% | -7.8% | -2.4%
C=C[C@]1(C)C=C2CCC3[C@](C)(CCC[C@@]3(C)C(=O)O)C2CC1 (stereo partly specified) | -9.8% | 14.0% | 4.2%[12.7 µM] | 23.8µM* | ? | -12.1%
CC(=O)N1c2ccc(S(=O)(=O)N3CCN(c4ccc(C)cc4C)CC3)cc2CC1C (stereo unspecified) | -16.4% | 23.9% | -23.7%[59 µM] | · | -13.2% | 20.3%
